According to the supplement of paper PMC10849652:
The full data set covers some 8,800 targets. This sample favours those with a hit. About 0.5% of all pairs of compound and target were hits.

Tests used:
Assay in all cases: log2 fold change, soluble protein after heating vs DMSO (PISA); higher = thermal stabilisation; K562 lysate, 10 uM; active = over 0.2 and 3.5 SD of the protein, either way, in both replicates (recomputed)
lapatinib = compound: CS(=O)(=O)CCNCc1ccc(-c2ccc3ncnc(Nc4ccc(OCc5cccc(F)c5)c(Cl)c4)c3c2)o1 [lapatinib]
Procedure, shortened: (§1)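 The values are log-two fold changes in thermal stability compared with solvent controls and come from duplicates. They were obtained by TMTpro 16plex LC-MS/MS, with channel sums equalised, on the supernatant after 21,000xg for 90 min. That supernatant came from crude K562 extract at 1 mg/mL protein treated with 10 μM compound for 30 min, heated for 3 min across 48°C-58°C, pooled and brought to 0.5% NP-40 at 4°C.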

pictilisib = compound: CS(=O)(=O)N1CCN(Cc2cc3nc(-c4cccc5[nH]ncc45)nc(N4CCOCC4)c3s2)CC1 [pictilisib]
Procedure, shortened: as §1

crizotinib = compound: C[C@@H](Oc1cc(-c2cnn(C3CCNCC3)c2)cnc1N)c1c(Cl)ccc(F)c1Cl [crizotinib]
Procedure, shortened: as §1

[1] = compound: C[C@H](C1=CC=C(C=C1)C(=O)NC2=C3C=CNC3=NC=C2)N
Procedure, shortened: as §1

duvelisib = compound: C[C@H](Nc1ncnc2nc[nH]c12)c1cc2cccc(Cl)c2c(=O)n1-c1ccccc1 [duvelisib]
Procedure, shortened: as §1

gandotinib = compound: Cc1cc(Nc2cc(CN3CCOCC3)c3nc(C)c(Cc4ccc(Cl)cc4F)n3n2)n[nH]1 [gandotinib]
Procedure, shortened: as §1

tozasertib = compound: Cc1cc(Nc2cc(N3CCN(C)CC3)nc(Sc3ccc(NC(=O)C4CC4)cc3)n2)n[nH]1 [tozasertib]
Procedure, shortened: as §1

doramapimod = compound: Cc1ccc(-n2nc(C(C)(C)C)cc2NC(=O)Nc2ccc(OCCN3CCOCC3)c3ccccc23)cc1 [doramapimod]
Procedure, shortened: as §1

bafetinib = compound: Cc1ccc(NC(=O)c2ccc(CN3CC[C@H](N(C)C)C3)c(C(F)(F)F)c2)cc1Nc1nccc(-c2cncnc2)n1 [bafetinib]
Procedure, shortened: as §1

[2] = compound: Cc1cccc(CC(=O)N2CCc3c2ccc(-c2cn(C)c4ncnc(N)c24)c3F)n1
Procedure, shortened: as §1

nilotinib = compound: Cc1cn(-c2cc(NC(=O)c3ccc(C)c(Nc4nccc(-c5cccnc5)n4)c3)cc(C(F)(F)F)c2)cn1 [nilotinib]
Procedure, shortened: as §1

[3] = compound: Cc1nc(Nc2n[nH]c3c2CN(C(=O)N[C@H](CN(C)C)c2ccccc2)C3(C)C)c2sccc2n1
Procedure, shortened: as §1

dasatinib = compound: Cc1nc(Nc2ncc(C(=O)Nc3c(C)cccc3Cl)s2)cc(N2CCN(CCO)CC2)n1 [dasatinib]
Procedure, shortened: as §1

[4] = compound: Cc1ncc(-c2ccnc(Nc3ccc(S(C)(=O)=O)cc3)n2)n1C(C)C
Procedure, shortened: as §1

[5] = compound: Cn1cc(-c2ccc3c(c2)CCN3C(=O)Cc2cccc(C(F)(F)F)c2)c2c(N)ncnc21
Procedure, shortened: as §1

quisinostat = compound: Cn1cc(CNCC2CCN(c3ncc(C(=O)NO)cn3)CC2)c2ccccc21 [quisinostat]
Procedure, shortened: as §1

tipifarnib = compound: Cn1cncc1[C@@](N)(c1ccc(Cl)cc1)c1ccc2c(c1)c(-c1cccc(Cl)c1)cc(=O)n2C [tipifarnib]
Procedure, shortened: as §1

[6] = compound: NC(=O)Nc1cc(-c2cccc(F)c2)sc1C(=O)N[C@H]1CCCNC1
Procedure, shortened: as §1

[7] = compound: NC(=O)c1cnc(N[C@@H]2CCCC[C@@H]2N)nc1Nc1cccc(-n2nccn2)c1
Procedure, shortened: as §1

[8] = compound: NC1(c2ccc(-c3nc4ccn5c(=O)[nH]nc5c4cc3-c3ccccc3)cc2)CCC1
Procedure, shortened: as §1

Measured: log2 fold change

PDCD10 (UniProt Q9BUL8)
UniProt Q9BUL8, sequence (Q9BUL8 whole entry, looked up): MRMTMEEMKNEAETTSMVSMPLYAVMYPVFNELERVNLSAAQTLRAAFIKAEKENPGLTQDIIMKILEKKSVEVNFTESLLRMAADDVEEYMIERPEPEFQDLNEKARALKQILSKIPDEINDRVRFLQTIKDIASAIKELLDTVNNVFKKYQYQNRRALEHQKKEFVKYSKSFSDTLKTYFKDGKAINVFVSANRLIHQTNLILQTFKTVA
active: [1] -0.254
inactive: lapatinib -0.016 | pictilisib -0.014 | crizotinib -0.005 | duvelisib -0.007 | gandotinib 0.112 | tozasertib 0.023 | doramapimod -0.013 | bafetinib -0.033 | [2] 0.031 | nilotinib 0.006 | [3] 0.121 | dasatinib 0.077 | [4] 0.03 | [5] 0.013 | quisinostat -0.053 | tipifarnib -0.005 | [6] 0.114 | [7] -0.018 | [8] 0.004

PDCD4 (UniProt Q53EL6)
UniProt Q53EL6, sequence (Q53EL6 whole entry, looked up): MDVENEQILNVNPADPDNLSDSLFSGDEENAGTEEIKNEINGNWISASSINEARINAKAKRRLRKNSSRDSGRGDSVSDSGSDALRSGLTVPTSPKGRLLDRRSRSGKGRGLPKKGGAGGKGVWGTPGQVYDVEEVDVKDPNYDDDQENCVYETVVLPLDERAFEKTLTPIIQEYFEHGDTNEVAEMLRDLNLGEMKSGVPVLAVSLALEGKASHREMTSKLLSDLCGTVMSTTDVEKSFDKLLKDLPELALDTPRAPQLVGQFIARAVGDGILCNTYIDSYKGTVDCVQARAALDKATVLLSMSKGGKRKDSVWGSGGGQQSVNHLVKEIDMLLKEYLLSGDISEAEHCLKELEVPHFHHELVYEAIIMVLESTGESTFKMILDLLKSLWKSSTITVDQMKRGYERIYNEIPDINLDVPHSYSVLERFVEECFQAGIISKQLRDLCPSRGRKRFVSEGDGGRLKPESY
inactive: lapatinib -0.026 | pictilisib -0.003 | crizotinib -0.055 | [1] -0.051 | duvelisib -0.022 | gandotinib 0.009 | tozasertib -0.002 | doramapimod 0.011 | bafetinib -0.038 | [2] 0.062 | nilotinib 0.028 | [3] 0.019 | dasatinib -0.026 | [4] 0.035 | [5] 0.005 | quisinostat -0.044 | tipifarnib -0.008 | [6] -0.01 | [7] 0.009 | [8] -0.013

PDF (UniProt Q9HBH1)
UniProt Q9HBH1, sequence (Q9HBH1 whole entry, looked up): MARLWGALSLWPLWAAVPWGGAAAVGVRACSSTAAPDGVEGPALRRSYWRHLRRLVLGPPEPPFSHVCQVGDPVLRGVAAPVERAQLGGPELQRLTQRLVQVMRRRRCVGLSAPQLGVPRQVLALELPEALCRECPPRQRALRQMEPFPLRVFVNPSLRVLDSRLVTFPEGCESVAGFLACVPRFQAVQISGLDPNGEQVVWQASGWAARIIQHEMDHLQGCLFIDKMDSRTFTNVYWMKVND
inactive: lapatinib 0.027 | pictilisib -0.016 | crizotinib -0.067 | [1] 0.018 | duvelisib -0.076 | gandotinib -0.019 | tozasertib 0.029 | doramapimod 0.027 | bafetinib -0.162 | [2] 0.025 | nilotinib 0.014 | [3] 0.002 | dasatinib -0.037 | [4] 0.02 | [5] 0.067 | quisinostat -0.064 | tipifarnib -0.012 | [6] 0.022 | [7] -0.034 | [8] 0.056

PTK2 (UniProt Q05397)
UniProt Q05397, sequence (Q05397 whole entry, looked up): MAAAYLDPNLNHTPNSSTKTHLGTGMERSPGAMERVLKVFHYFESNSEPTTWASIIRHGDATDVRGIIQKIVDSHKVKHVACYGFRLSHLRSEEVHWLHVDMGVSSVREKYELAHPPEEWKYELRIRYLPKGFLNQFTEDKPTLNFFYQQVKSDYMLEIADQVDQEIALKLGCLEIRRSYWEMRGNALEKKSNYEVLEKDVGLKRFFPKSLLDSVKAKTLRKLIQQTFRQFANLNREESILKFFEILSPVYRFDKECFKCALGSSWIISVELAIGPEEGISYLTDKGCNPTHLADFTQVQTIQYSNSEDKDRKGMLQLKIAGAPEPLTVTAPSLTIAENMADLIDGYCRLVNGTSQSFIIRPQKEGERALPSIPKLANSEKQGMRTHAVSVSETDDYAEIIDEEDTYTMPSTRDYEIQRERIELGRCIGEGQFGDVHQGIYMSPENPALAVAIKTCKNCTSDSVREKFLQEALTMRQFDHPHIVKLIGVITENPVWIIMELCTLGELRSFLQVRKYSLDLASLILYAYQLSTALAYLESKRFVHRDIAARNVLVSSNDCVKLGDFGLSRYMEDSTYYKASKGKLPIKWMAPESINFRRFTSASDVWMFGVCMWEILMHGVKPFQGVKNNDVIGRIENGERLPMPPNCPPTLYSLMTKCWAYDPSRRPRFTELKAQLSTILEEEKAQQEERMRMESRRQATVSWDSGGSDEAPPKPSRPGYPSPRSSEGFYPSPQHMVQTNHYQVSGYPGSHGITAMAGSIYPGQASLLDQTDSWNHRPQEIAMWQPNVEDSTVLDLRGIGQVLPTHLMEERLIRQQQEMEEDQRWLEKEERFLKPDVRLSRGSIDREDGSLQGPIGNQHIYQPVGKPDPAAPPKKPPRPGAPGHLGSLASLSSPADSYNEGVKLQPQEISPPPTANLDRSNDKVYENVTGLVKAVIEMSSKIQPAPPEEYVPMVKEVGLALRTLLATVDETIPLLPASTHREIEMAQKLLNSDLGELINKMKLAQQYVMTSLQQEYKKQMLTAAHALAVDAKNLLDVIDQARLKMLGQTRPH
inactive: lapatinib -0.116 | pictilisib 0.038 | crizotinib 0.414 | [1] 0.007 | duvelisib -0.076 | gandotinib 0.396 | tozasertib 0.026 | bafetinib -0.008 | [2] -0.117 | nilotinib -0.032 | [3] 0.235 | dasatinib 0.083 | [4] 0.078 | [5] 0.18 | quisinostat -0.038 | tipifarnib -0.046 | [6] 0.373 | [7] 0.081 | [8] 0.021

PIP4K2A (UniProt P48426)
UniProt P48426, sequence (P48426 whole entry, looked up): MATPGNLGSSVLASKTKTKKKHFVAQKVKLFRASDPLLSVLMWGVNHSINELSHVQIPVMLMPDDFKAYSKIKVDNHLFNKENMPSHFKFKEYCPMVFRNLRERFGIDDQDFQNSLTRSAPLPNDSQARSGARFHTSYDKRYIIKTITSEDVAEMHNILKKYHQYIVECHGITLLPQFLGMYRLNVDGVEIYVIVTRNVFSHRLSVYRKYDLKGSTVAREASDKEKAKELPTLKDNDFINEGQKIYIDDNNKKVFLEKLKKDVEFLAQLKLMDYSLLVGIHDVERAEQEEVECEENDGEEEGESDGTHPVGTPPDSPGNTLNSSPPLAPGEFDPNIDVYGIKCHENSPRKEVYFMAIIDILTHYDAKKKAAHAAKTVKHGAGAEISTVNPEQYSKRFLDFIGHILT
active: bafetinib 0.301
inactive: lapatinib -0.04 | pictilisib 0.032 | crizotinib 0.019 | [1] -0.089 | duvelisib 0.05 | gandotinib 0.109 | tozasertib 0.014 | doramapimod -0.035 | [2] 0.005 | nilotinib 0.041 | [3] -0.006 | dasatinib 0.068 | [4] 0.141 | [5] 0.046 | quisinostat -0.001 | tipifarnib -0.062 | [6] 0.039 | [7] -0.012 | [8] -0.056

PPME1 isoform 4 (UniProt Q9Y570)
UniProt Q9Y570, sequence (Q9Y570 whole entry, looked up): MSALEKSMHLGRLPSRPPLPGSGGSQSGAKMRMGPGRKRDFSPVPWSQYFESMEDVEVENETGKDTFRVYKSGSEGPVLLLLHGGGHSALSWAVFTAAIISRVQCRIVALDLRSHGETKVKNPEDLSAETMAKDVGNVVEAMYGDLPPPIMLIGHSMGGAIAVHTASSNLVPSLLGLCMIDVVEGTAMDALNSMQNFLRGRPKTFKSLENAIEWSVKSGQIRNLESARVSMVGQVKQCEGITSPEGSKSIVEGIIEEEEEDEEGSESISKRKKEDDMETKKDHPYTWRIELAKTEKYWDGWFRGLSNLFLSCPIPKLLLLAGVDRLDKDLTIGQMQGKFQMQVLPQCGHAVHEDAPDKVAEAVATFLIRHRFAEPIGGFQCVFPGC
inactive: lapatinib -0.014 | pictilisib 0.009 | crizotinib 0.005 | [1] -0.014 | duvelisib 0.002 | gandotinib -0.002 | tozasertib 0.048 | doramapimod 0.026 | bafetinib 0.052 | [2] -0.006 | nilotinib 0.01 | [3] -0.053 | dasatinib -0.008 | [4] -0.025 | [5] -0.003 | quisinostat 0.018 | tipifarnib 0.01 | [6] -0.03 | [7] -0.016 | [8] 0.041

PFKP (UniProt Q01813)
UniProt Q01813, sequence (Q01813 whole entry, looked up): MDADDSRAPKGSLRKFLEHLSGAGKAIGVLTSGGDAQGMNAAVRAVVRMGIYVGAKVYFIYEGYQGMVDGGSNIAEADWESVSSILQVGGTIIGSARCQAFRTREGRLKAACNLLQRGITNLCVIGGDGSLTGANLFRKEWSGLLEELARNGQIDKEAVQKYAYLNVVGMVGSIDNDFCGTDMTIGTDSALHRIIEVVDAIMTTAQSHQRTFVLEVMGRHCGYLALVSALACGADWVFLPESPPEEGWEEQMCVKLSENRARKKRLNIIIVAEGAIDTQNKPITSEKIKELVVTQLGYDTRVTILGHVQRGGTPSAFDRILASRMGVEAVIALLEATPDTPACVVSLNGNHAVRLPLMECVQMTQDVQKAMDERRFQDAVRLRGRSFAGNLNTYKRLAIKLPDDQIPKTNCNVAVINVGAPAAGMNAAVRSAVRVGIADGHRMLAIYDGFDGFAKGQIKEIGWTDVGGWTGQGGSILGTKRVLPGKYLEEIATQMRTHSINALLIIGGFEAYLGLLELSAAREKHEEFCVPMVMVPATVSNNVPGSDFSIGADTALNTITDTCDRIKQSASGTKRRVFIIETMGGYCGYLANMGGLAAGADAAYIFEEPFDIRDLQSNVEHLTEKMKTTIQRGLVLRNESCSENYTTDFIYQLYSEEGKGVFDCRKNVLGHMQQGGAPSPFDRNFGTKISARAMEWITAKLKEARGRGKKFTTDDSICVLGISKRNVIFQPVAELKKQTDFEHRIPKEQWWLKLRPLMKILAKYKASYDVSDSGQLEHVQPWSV
inactive: lapatinib -0.011 | pictilisib -0.014 | crizotinib 0.014 | [1] 0.033 | duvelisib -0.02 | gandotinib -0.034 | tozasertib -0.012 | doramapimod -0.015 | bafetinib 0.005 | [2] -0.012 | nilotinib 0.026 | [3] -0.014 | dasatinib 0.012 | [4] 0.003 | [5] 0.009 | quisinostat 0.024 | tipifarnib 0.016 | [6] 0 | [7] -0.008 | [8] -0.004

PRKDC (UniProt P78527)
inactive: lapatinib -0.032 | pictilisib 0.155 | crizotinib -0.026 | [1] -0.088 | duvelisib 0.298 | gandotinib 0.132 | tozasertib -0.03 | doramapimod -0.038 | bafetinib -0.146 | [2] -0.074 | nilotinib -0.015 | [3] -0.01 | [4] 0.188 | [5] 0.038 | quisinostat -0.093 | tipifarnib -0.011 | [6] 0.004 | [7] 0.123 | [8] -0.073
